Screening data deposited in PubChem by National Center for Advancing Translational Sciences (NCATS).
This is a sample that favours compounds with a hit; in the whole collection about 0.7% have one here.
Vif-A3G inh = Vif-A3G binding inhibition; Potency, µM (doses to about 46.1 µM), without a hit: at the highest dose activity, negative = active, hits mostly inhibitors; Q9HC16; HeLa A3G-eYFP + Vif (tagged APOBEC3G with the HIV-1 protein that degrades it), YFP fluorescence, overnight; hit rate 0.076% among 410,000; note: % is set by controls: 0 for no effect and ±100 for the full control effect; nearly all actives have a fitted effect of over 60% in size
Target sequence (Q9HC16 whole entry, looked up): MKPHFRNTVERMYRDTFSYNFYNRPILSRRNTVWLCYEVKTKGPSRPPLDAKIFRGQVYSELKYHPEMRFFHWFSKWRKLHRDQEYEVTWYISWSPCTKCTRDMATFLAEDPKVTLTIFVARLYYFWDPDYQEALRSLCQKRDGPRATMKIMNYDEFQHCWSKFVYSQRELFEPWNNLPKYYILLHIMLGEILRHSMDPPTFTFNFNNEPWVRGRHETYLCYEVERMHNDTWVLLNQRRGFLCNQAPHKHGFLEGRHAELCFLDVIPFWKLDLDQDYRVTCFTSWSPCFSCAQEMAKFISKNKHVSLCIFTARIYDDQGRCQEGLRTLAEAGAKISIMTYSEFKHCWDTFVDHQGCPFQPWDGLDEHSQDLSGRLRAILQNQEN
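HeLa cells stably expressing Vif and C-terminally eYFP-tagged A3G, seeded overnight at 37 deg C, then exposed to compound by pintool overnight at 37 deg C. Rise in yellow fluorescence (Ex 488/Em 500-530, Acumen) marks blocked Vif-driven A3G degradation.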
Vif-A3F inh = inhibitors of Vif-A3F interaction | HeLa A3F-eYFP + Vif (tagged APOBEC3F with the HIV-1 protein that degrades it), YFP fluorescence increase | hit rate 0.2% among 390,000 | Potency, µM (doses to about 46.1 µM), inactives show at the top dose activity, negative = active; note: % of control where 0% means no effect; nearly all actives have a fitted effect of over 65% in size
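HeLa cells stably expressing A3F-eYFP plus Vif, plated and incubated overnight at 37 deg C, then exposed to compounds overnight at 37 deg C. Blocked degradation read as raised yellow fluorescence (Ex 488/Em 500-530).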
Epigenetic reg = epigenetic control regulation, reporter derepression; murine LDR cells, GFP reporter derepression, 30 h; Potency, µM (titrated, usually from 53.9 µM), inactives show top-dose GFP activation, actives largely listed as activators; hit rate 0.2% among 280,000; note: % of control where 0% means no effect; nearly all actives have a fitted effect of over 60% in size
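In this reporter-derepression format, murine cells bearing a silenced integrated CMV-GFP locus incubate with test compound (30 h, 37 C), then are washed and imaged; fluorescent objects of 20–120 um count as induced cells.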
GLS inh = inhibitors of human glutaminase (GLS) | hit rate 0.21% among 410,000 | O94925 | Potency, µM (doses to about 45.5 µM), for inactives: at the top dose activity change, negative = inhibition, actives largely listed as inhibitors | GLS enzymatic activity, qHTS titration | AID 624170; note: % is set by controls: 0 for no effect and ±100 for the full control effect
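Glutamate formation by hKGA was monitored fluorometrically using coupled glutamate oxidase, HRP and Amplex Red. Substrate was added as 1 mM L-glutamine solution; incubation was 30 min at RT after an initial read.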
PINK1 modulator = PINK1 expression modulation; PINK1 immunofluorescence, high-content cytometry, 24 h; Potency, µM (doses to about 76.6 µM), for inactives: at the top dose activation (PINK1 increase), usual class: activators; hit rate 0.2% among 410,000; active = well fitted activation curve with a large enough effect; inconclusive = small, poorly fitted or top-dose-only effect; cell line not stated here; note: % of control where 0% means no effect; nearly all actives have a fitted effect of over 65% in size
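Measures PINK1 amount and localization on or inside mitochondria by immunofluorescence. Stable cells get compounds at 5 concentrations for 24 hours before fixation and staining; CCCP controls included.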
* = called active by the depositor; ? = inconclusive; / = no result shown; [ ] = dose if it differs, or a comment. Unless noted, calls come from the whole dose curve; as a rule, active = well fitted curve in the direction sought with a large enough effect; inconclusive = small, poorly fitted or top-dose-only effect, or another doubt; inactive = no such curve, though single readings can be large; an effect the other way counts as inactive or inconclusive. Potency is the fitted concentration of half-maximal effect.

SMILES	Vif-A3G inh	Vif-A3F inh	Epigenetic reg	GLS inh	PINK1 modulator
Cc1cc(N(C)C)cc(C)c1/C=C/c1cc[n+](C)c2ccccc12	5.1%	/	/	/	/
CCc1nc2cc(C(=O)N[C@H]3CCCCNC3=O)cc(NC(=O)c3ccccc3OC)c2n1C	/	/	/	/	-0.4%
CCN1/C(=C/c2ccc3cc(C)ccc3[n+]2C)Sc2ccc3sccc3c21	-9.5%	?	10µM*	-17.1%	3.5%
NC(=O)[C@@H]1CCCN1C(=O)CCN1Cc2ccccc2OC(c2ccccc2F)C1 (stereo partly drawn)	/	/	/	/	0.1%
CC(c1ccc(F)cc1)n1c(-c2ccc3ccccc3n2)n[nH]c1=S (stereo not drawn)	-1.0%	-10.7%	-0.9%	12.6µM*	/
Nc1ccc(O)c(-c2nc3ccccc3s2)c1	-3.6%	-3.9%	-1.0%	?	-1.3%
CCC(=O)N/N=C(\C)CC(=O)Nc1ccc(F)cc1	4.2%	-2.6%	1.6%	2.6%	2.8%
CCNC(=S)N/N=C(\C)c1ccc(Cl)s1	-3.3%	-0.9%	16.3%	20.6%	1.6%
CCCCn1c(=O)[nH]c2nc3cc(N)ccc3nc2c1=O	10.8%	-11.6%	0.2%	21.3%	-0.6%
C/C(=N/Nc1ccccc1C(=O)O)c1cccs1	-7.7%	5.4%	/	12.6µM*	0.0%
COc1cc(O)c(C(C)=O)c(OC)c1	0.7%	-2.5%	7.5%	-2.0%	5.1%
CCOCCCNC(=O)/C(C#N)=C/c1ccc([N+](=O)[O-])o1	?	12.6µM*	3.98µM*	2.2%	-0.2%
COc1cc(OC)c(OC)cc1/C=C1\CC(C)C/C(=C\c2cc(OC)c(OC)cc2OC)C1=O (stereo not drawn)	?	22.4µM*	/	-5.8%	-3.4%
COc1cc(OC)cc(OC2(C)CCN(Cc3ccc(OC(C)C)cc3)C2)c1 (stereo not drawn)	-3.8%	/	/	-1.3%	44.7µM*
O=C1Nc2ccc(Br)cc2C12NNc1ccccc1O2 (stereo not drawn)	?	?	17.8µM*	27.2%	-0.9%
COc1ccc(C2=CC(c3ccc(N(C)C)cc3)n3nnnc3N2)cc1 (stereo not drawn)	?	11.2µM*	2.2%	4.9%	-0.7%
COc1ccc(/C(O)=C/c2nc3ccc(C(=O)NCCc4cccc(C)c4)cc3[nH]c2=O)cc1OC	-0.2%	?	17.8µM*	1.8%	19.8%
N#Cc1ccc(NC(=O)Nc2cccc(C#N)c2)cc1	-0.9%	-0.4%	1.1%	2.1%	31.6µM*
CCN(CC)C1CCN(C(=O)c2cnn(-c3nccc(-c4ccco4)n3)c2C(C)C)C1 (stereo not drawn)	/	/	/	/	0.2%
NC(=O)CSC1=Nc2ccccc2C2=NC(c3ccccc3)C(=O)N12 (stereo not drawn)	0.4%	-15.2%	1.2%	19.2%	2.3%
COc1cc(C(=O)Nc2nnc(S(=O)(=O)N(C)c3ccccc3)s2)cc(OC)c1OC	-4.1%	0.0%	10µM*	1.2%	-0.3%
CCOC(=O)c1c(-c2ccc(C)cc2)csc1NC(=O)/C(C#N)=C/c1ccc(O)c(OC)c1	10µM*	?	11.2µM*	2.0%	0.3%
Fc1ccc(CN2CCN(C(c3ccccc3)c3ccccc3)CC2)cc1	-0.1%	0.5%	/	1.0%	39.8µM*
COCC(=O)Nc1cc(C(=O)N2CC3(C)CC2CC(C)(C)C3)c2c(c1)nc(-c1ccncc1)n2C (stereo not drawn)	/	/	/	/	0.0%
Oc1ccc(N=C/C=C/c2cccc(Br)c2)cc1-c1nc2ccccc2s1	-20.8%	3.4%	-1.1%	14.1µM*	3.1%
SMILES	Vif-A3G inh	Vif-A3F inh	Epigenetic reg	GLS inh	PINK1 modulator
CC(O)(COc1ccccc1)c1ccc2c(c1)CN(Cc1ccc3nsnc3c1)CCO2 (stereo not drawn)	/	/	/	/	-0.3%
Nc1ccc2nc3c(=O)n(C4CCCCC4)c(=O)[nH]c3nc2c1	?	12.6µM*	2.2%	-7.3%	-0.3%
CCOC1=C2CN(S(=O)(=O)c3ccc(C)cc3)[C@H](c3cccc4ccccc34)C[C@H]2C(C#N)(C#N)C(C#N)(C#N)C1	?	/	/	-11.4%	0.8%
CCn1cc(/C=C/c2cc[n+](C)cc2)c2ccccc21	2.51µM*	-521.3%	/	-3.5%	28.2µM*
CCCCN(C)C1=CC2=CC(=C(C#N)C#N)CCC2CC1 (stereo not drawn)	3.2%	-17.9%	?	-17.1%	12.6µM*
Cc1ccc(-c2ccc(/C=N/NC(N)=S)o2)cc1	-19.5%	5.62µM*	?	?	-0.1%
